NS1 inh: qHTS Assay for Inhibitors of Influenza NS1 Protein Function | Potency, µM (highest dose often 46.1 µM), for inactives: top-dose activity, positive = more growth | 0.4% of 270,000 active; calls by dose curve; further: potency means the concentration at half of the fitted maximal effect; actives are rising curves; nearly all actives have a fitted effect of over 50% in size
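Read-out: OD600 growth recovery of NS1-expressing budding yeast. Cells grown overnight at 30C in -URA glucose medium, washed, resuspended and diluted 1:100 in 2% galactose assay medium, pH 6.0. Same strain lacking NS1 served as positive control.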
SARS PLP yeast: qHTS of Yeast-based Assay for SARS-CoV PLP; S. cerevisiae expressing SARS-CoV PLpro, growth rescue; Potency, µM (highest dose often 32.9 µM), without a hit: at the top dose activity, positive = growth rescue, most hits filed as activators; 0.19% of 330,000 active; calls by dose curve; further: potency means the concentration at half of the fitted maximal effect; 0% is about no effect; nearly all actives have a fitted effect of over 55% in size
Cycloheximide cs: Cycloheximide Counterscreen for Small Molecule Inhibitors of Shiga Toxin; cell reporter, cycloheximide protein synthesis inhibition counterscreen; max response, %; 12% of 300,000 active; in the data active means max response mostly above about 13%, no sharp cut-off; inactive means mostly below about 14%; further: read at 38.3 µM for the half of the compounds with a filed dose; 0% is about no effect
Pf growth 48h: Primary qHTS for delayed death inhibitors of the malarial parasite plastid, 48 hour incubation; P. falciparum luciferase growth in erythrocytes, 48 h; Potency, µM (highest dose often 28.7 µM), inactives show at the top dose activity change, negative = inhibition, most hits filed as inhibitors; 5.9% of 310,000 active; AID 504832, 2011; further: potency means the concentration at half of the fitted maximal effect; on the % scale 0 is the no-effect control and ±100 the full control effect
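Growth was read as firefly luciferase luminescence after a 48 h, 37 C, 5% CO2 exposure of compounds to reporter-bearing P. falciparum cultures (0.1% parasitemia, 2% hematocrit final) in Albumax-supplemented RPMI 1640.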
Pf growth 96h: Primary qHTS for delayed death inhibitors of the malarial parasite plastid, 96 hour incubation; P. falciparum luciferase reporter growth, 96 h; Potency, µM (top dose mostly 28.7 µM), inactives show at the highest dose activity change, negative = inhibition, hits mostly inhibitors; 6.9% of 320,000 active; AID 504834, 2011; further: potency means the concentration at half of the fitted maximal effect; on the % scale 0 is the no-effect control and ±100 the full control effect
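Two-generation exposure (96 h) targets delayed-death phenotype. Reporter parasites carrying integrated firefly luciferase, in red cells at 2% hematocrit and 0.05% parasitemia final, kept at 37 C, 5% CO2; luminescence loss indicates inhibition.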
Shiga toxin inh: A qHTS for Small Molecule Inhibitors of Shiga Toxin; Vero cells, Shiga toxin protein synthesis inhibition reporter; inhibition, % at 38.7 µM; 9.2% of 290,000 active; in the data active means inhibition mostly above about 28%, no sharp cut-off; inactive means mostly below about 43%; further: 0% is about no effect
An asterisk follows results filed as active; ? = inconclusive; nt = not tested or not shown; [ ] = remark or other dose. Only some compounds are listed: those with a hit (about 21% of all), similar ones and a draw of the others. Unless noted, the call rests on the fitted dose curve; in most records, active means well fitted inhibition curve with a large enough effect; inconclusive means small, poorly fitted or top-dose-only effect, or another doubt; inactive means no such curve, though single readings can be large or run the other way.

SMILES	NS1 inh	SARS PLP yeast	Cycloheximide cs	Pf growth 48h	Pf growth 96h	Shiga toxin inh
C#CCOC(=O)Nc1cnccc1C(F)(F)F	-1.8%	-1.7%	-3.7	36.0%	13.2%	-8.7
O=C(c1ccc(Cl)c(S(=O)(=O)N2CCOCC2)c1)N(c1ccccn1)C1CCCCC1	nt	-0.5%	-3.0	?	?	17.8
CCOc1ccc(NC(=S)C(C#N)=C2N(C)c3ccccc3N2C)cc1	nt	2.5%	-6.1	-4.9%	?	-5.0
CCC1CCC(C(=O)NC(C(=O)NCCCN2CCCCC2C)C(C)C)CC1 (stereo not given)	nt	-6.8%	-8.3	0.9%	-27.4%	12.4
CN(C)C(=O)CCc1ccc2c3c([nH]c2c1)[C@]1(C)[C@@H](C(=O)N2CCCCC2)C[C@H](CC(=O)NCC24CC5CC(CC(C5)C2)C4)C(=O)N1CC3	nt	-19.8%	nt	nt	nt	nt
CCN(CC(=O)NCc1ccc(Cl)cc1)C(=O)CSc1cc(C)ccc1C	nt	5.3%	nt	?	3.7%	nt
COC(=O)[C@@]1(Cc2ccc(F)cc2)[C@H]2c3cc(C(=O)N(C)C)n(Cc4nc5ccccc5[nH]4)c3C[C@H]2CN1C(=O)c1ccccc1	28.3%	13.5%	10.0	1.47µM*	3.7µM*	5.5
COc1cc(OC)c2ccc(=O)oc2c1C(CCN1CCN(c2ccccc2)CC1)c1ccc(N(C)C)cc1 (stereo not given)	-4.3%	1.2%	-5.8	11.7µM*	10.4µM*	-13.7
O=C(COc1ccc(Cl)cc1Cl)Nc1c(-c2cccs2)nc2ccccn12	-14.7%	-7.8%	12.7*	43.7%	71.4%	29.6
COc1ccc(-c2nn(-c3ccccc3)cc2C(=O)N/N=C/c2ccc([N+](=O)[O-])o2)cc1	?	1.0%	5.3	2.62µM*	3.9%	-21.5
CC(C)N1CCC2(CC1)N=C(c1ccc3c(c1)OCO3)CC(c1cc(Cl)ccc1O)N2 (stereo not given)	-32.9%	-29.6%	47.1*	?	?	42.9*
Cc1nc(C)c(-c2csc(Nc3ncccc3C)n2)s1	-31.3%	-10.6%	42.6*	166.5%	-13.7%	55.8*
COc1ccc(C2=NNC(c3cccnc3)=Nc3ccccc32)cc1	7.8%	0.7%	-4.1	-14.5%	6.57µM*	-9.4
CCOc1ccc(C(=O)N2CCN(CC(=O)N3CCCC3)CC2)cc1OCC	nt	-6.5%	nt	0.4%	2.9%	nt
CC(C)(C)C(=O)N1CCN(c2c(Cl)cccc2[N+](=O)[O-])CC1	-18.1%	0.4%	-2.1	?	-27.6%	13.0
CCOC(=O)[C@H]1[C@H]2COc3ccc(Cl)cc3[C@@H]2N2C(=O)c3ccc(F)cc3NC(=O)[C@@]12C	nt	5.5%	nt	11.7µM*	?	nt
NC(=O)c1ccccc1NC(=O)/C=C/c1c(Cl)cccc1Cl	-0.1%	0.6%	27.4*	180.2%	13.1µM*	142.9*
Cc1ccc(Cc2c(C)nc3nc(SCC(=O)NCCCN4CCCCCC4)nn3c2C)cc1	16.4%	2.3%	-5.4	?	10.4µM*	-4.2
O=C(COc1ccc(Cl)cc1Cl)Nc1ccccc1NS(=O)(=O)c1cccs1	6.7%	-0.1%	47.1*	45.7%	14.9%	94.4*
O=C(CSc1ccccn1)C12CC3CC(CC(C3)C1)C2	-32.8%	-1.5%	1.6	-15.8%	30.7%	19.4
CCOc1ccc(/C=C/C(=O)Nc2ccccc2C(F)(F)F)cc1	-3.6%	4.0%	36.0*	46.7%	-23.5%	37.7*
C/C(N)=C(/C#N)C(=O)COC(=O)c1ccc(C#N)cc1	nt	0.3%	-3.1	3.3%	5.1%	-5.0
COC(=O)C1=C(C)N(Cc2ccccc2)C(=NCc2ccc3c(c2)OCO3)N[C@H]1c1ccccc1	4.5%	-3.3%	1.3	17.9%	?	-4.2
O=C(c1cc(F)c(F)cc1Cl)N1CCN(c2ncccn2)CC1	12.9%	4.5%	-0.3	-1.8%	5.22µM*	5.0
Cc1ccc(CCN2CC(C(=O)NCCN(C)C)CC2=O)cc1 (stereo not given)	0.3%	0.6%	-7.7	3.1%[0.00184 µM]	13.5%	-3.4
CC(=O)Nc1ccc(N=Cc2c(O)c3ccccc3oc2=O)cc1	0.6%	-0.1%	-1.3	17.1%	1.4%	-2.9
O=C(COC(=O)c1cccnc1Cl)Nc1cc(S(=O)(=O)N2CCCCCC2)ccc1Cl	nt	-1.4%	nt	?	-9.2%	nt
Nc1ccc(-c2nc3cc(N)ccc3s2)cc1	3.4%	4.4%	37.5*	136.1%	?	66.6*

Assay outcomes from PubChem BioAssay.
